Laboratory results published in PubChem BioAssay (NCI).
This is part of a sample that, as a whole, favours compounds with a hit. Of some 83,000 tested, about 20% had one in any assay.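 96-well plates, one dose, 48 hours. Percent growth reported; active if below 10.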 Calls of active or inactive are those of the source.

Tested on: MDA-MB-468 breast
Assay: NCI-60 one-dose screen, 48 h (100 = growth as untreated, 0 = no growth, -100 = all killed)
Settings: 10 µM unless noted

Compound	growth
Cc1cc(N/N=C/c2nc(-c3ccccc3)oc2C)c2cc(Br)ccc2n1	35.7% (inactive)
CSc1ccc2c3c(n(CCCn4ccnc4)c(=O)c2c1)-c1ccccc1C3=O	18.2% (inactive)
CC(C)(C)Nc1c(-c2c3ccccc3cc3ccccc23)nc2ccccn12	68.4% (inactive)
